# In PubChem BioAssay (NCATS):
# Values without a mark were called inactive. Inconclusive results are not listed. Entries that show only a call come without a potency. Active and inactive are the calls of the source. Unless noted, the call rests on the fitted dose curve; in most records, active means well fitted curve in the direction sought with a large enough effect; inconclusive means small, poorly fitted or top-dose-only effect, or another doubt; inactive means no such curve, though single readings can be large; an effect the other way counts as inactive or inconclusive.
# Experiments:
# UISO = experiment: qHTS assay to identify novel small-molecules to repurpose for Merkel cell carcinoma treatment (AID 1296009); settings: MCC and control cell lines, CellTiter-Glo viability, 72 h; series mostly up to 46 µM; further: nearly all actives have a fitted effect of over 60% in size; further: potency means the concentration at half of the fitted maximal effect
# Procedure, shortened: (§1)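 Cell viability, measured as CellTiter-Glo luminescence, was normalized between DMSO and no-cell wells. The cells had been exposed to 8- or 11-point compound dilutions for 72 hr at 37 degree celsius.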
# WaGa = experiment: as above; settings: MCC and control cell lines, CellTiter-Glo viability, 72 h; series mostly up to 46 µM
# Procedure, shortened: as §1
# C33A = experiment: Primary qHTS to identify gynecologic anti-cancer compounds using libraries of approved drugs and bioactive compounds (AID 1345084); settings: Gynecologic cancer cell panel viability, ATPlite luminescence, 48 h; series mostly up to 57.5 µM; further: nearly all actives have a fitted effect of over 55% in size; further: potency means the concentration at half of the fitted maximal effect
# Procedure, shortened: (§2)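 Measured: luminescence after ATPlite addition (15 min, RT). Exposure: 48 h, 37 C, 5% CO2.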
# CASKI = experiment: as above; settings: Gynecologic cancer cell panel viability, ATPlite luminescence, 48 h; series mostly up to 57.5 µM
# Procedure, shortened: as §2
# Es-2 = experiment: as above; settings: Gynecologic cancer cell panel viability, ATPlite luminescence, 48 h; series mostly up to 57.5 µM
# Procedure, shortened: as §2
# Hek293T = experiment: as above; settings: Gynecologic cancer cell panel viability, ATPlite luminescence, 48 h, control line for the selectivity index; series mostly up to 57.5 µM
# Procedure, shortened: as §2
# PA-1 = experiment: as above; settings: Gynecologic cancer cell panel viability, ATPlite luminescence, 48 h; series mostly up to 57.5 µM
# Procedure, shortened: as §2
# Tov-21-G = experiment: as above; settings: Gynecologic cancer cell panel viability, ATPlite luminescence, 48 h; series mostly up to 57.5 µM
# Procedure, shortened: as §2
# Tov112D = experiment: as above; settings: Gynecologic cancer cell panel viability, ATPlite luminescence, 48 h; series mostly up to 57.5 µM
# Procedure, shortened: as §2
# [1] = qHTS assay to identify inhibitors of the type 1 interferon - major histocompatibility complex class I in skeletal muscle: Counter screen cell viability and HiBit confirmation (AID 1347412); settings: iHSKM muscle cells + IFN-b, HiBiT or CellTiter-Glo, 24 h; for Potency: HiBiT; for activity change, negative = inhibition: Viability, at 45.9 µM (top of the series); further: potency means the concentration at half of the fitted maximal effect; on all read-outs here: nearly all actives have a fitted effect of over 60% in size
# Procedure, shortened: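 Human myoblast knock-in line, 4.0 ng/ml IFN-beta stimulation, 24 h compound treatment. Endpoints: HiBiT lytic luminescence (HLA-B level) and CellTiter Glo (ATP). Dosing 12 concentrations, 3-fold steps, 46 uM highest final.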
# HeLa = experiment: Primary qHTS to identify gynecologic anti-cancer compounds using libraries of approved drugs and bioactive compounds (AID 1345084); settings: Gynecologic cancer cell panel viability, ATPlite luminescence, 48 h; series mostly up to 57.5 µM; further: nearly all actives have a fitted effect of over 55% in size; further: potency means the concentration at half of the fitted maximal effect
# Procedure, shortened: as §2
# JEG-3 = experiment: as above; settings: Gynecologic cancer cell panel viability, ATPlite luminescence, 48 h; series mostly up to 57.5 µM
# Procedure, shortened: as §2
# OV90 = experiment: as above; settings: Gynecologic cancer cell panel viability, ATPlite luminescence, 48 h; series mostly up to 57.5 µM
# Procedure, shortened: as §2
# SKOV3 = experiment: as above; settings: Gynecologic cancer cell panel viability, ATPlite luminescence, 48 h; series mostly up to 57.5 µM
# Procedure, shortened: as §2
# CAOV3 = experiment: as above; settings: Gynecologic cancer cell panel viability, ATPlite luminescence, 48 h; series mostly up to 57.5 µM
# Procedure, shortened: as §2
# [2] = target: Nuclear receptor subfamily 1 group I member 2 (Rattus norvegicus) (UniProt Q9R1A7); experiment: qHTS assay for small molecule activators of the rat pregnane X receptor (rPXR) signaling pathway (AID 651751; call rule not given here); settings: rPXR reporter cells, luciferase (One-Glo), 24 h
# Chain of Nuclear receptor subfamily 1 group I member 2 (Rattus norvegicus) (Q9R1A7 whole entry, looked up): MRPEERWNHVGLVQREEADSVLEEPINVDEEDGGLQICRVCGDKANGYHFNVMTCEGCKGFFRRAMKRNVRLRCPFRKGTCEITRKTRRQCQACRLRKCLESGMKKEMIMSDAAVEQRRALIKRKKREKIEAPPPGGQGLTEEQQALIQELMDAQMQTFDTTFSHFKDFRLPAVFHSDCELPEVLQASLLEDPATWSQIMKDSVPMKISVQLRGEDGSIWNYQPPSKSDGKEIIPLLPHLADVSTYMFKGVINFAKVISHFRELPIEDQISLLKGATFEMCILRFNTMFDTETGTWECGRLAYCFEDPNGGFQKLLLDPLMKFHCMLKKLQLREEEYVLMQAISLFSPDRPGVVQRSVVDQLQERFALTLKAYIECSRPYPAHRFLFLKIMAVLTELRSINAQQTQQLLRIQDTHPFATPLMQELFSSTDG
# [3] = qHTS assay for small molecule activators of the human pregnane X receptor (PXR) signaling pathway (AID 720659; call rule not given here)
Compound,Potency (UISO),Potency (WaGa),Potency (C33A),Potency (CASKI),Potency (Es-2),Potency (Hek293T),Potency (PA-1),Potency (Tov-21-G),Potency (Tov112D),Potency [1],"activity change, negative = inhibition [1] [%]",Potency (HeLa),Potency (JEG-3),Potency (OV90),Potency (SKOV3),Potency (CAOV3),max response [2] [%],outcome [3]
CC[C@@]1(O)C(=O)OCc2c1cc1n(c2=O)Cc2cc3cc(O)ccc3nc2-1,0.0743 µM (active),0.0187 µM (active),0.794 µM (active),0.398 µM (active),0.355 µM (active),1.26 µM (active),0.282 µM (active),3.55 µM (active),0.0794 µM (active),2.79 µM (active),8.39,–,–,–,–,–,–,–
COc1ccc(-n2nc(C(N)=O)c3c2C(=O)N(c2ccc(N4CCCCC4=O)cc2)CC3)cc1,inactive,inactive,inactive,inactive,inactive,inactive,inactive,inactive,inactive,–,–,inactive,inactive,inactive,inactive,–,–,–
O=C(O)CCCc1c[nH]c2ccccc12,inactive,inactive,inactive,inactive,inactive,inactive,inactive,inactive,inactive,–,–,inactive,inactive,inactive,inactive,inactive,-0.908,inactive
C[C@]12CC[C@H](O)CC1=CCC1C2CC[C@]2(C)C(n3cnc4ccccc43)=CCC12 (some centres not stated),inactive,inactive,inactive,inactive,inactive,inactive,inactive,inactive,inactive,–,–,inactive,inactive,inactive,inactive,–,–,–
COc1cc2c(cc1-c1c(C)noc1C)ncc1[nH]c(=O)n([C@H](C)c3ccccn3)c12,14.8 µM (active),5.9 µM (active),inactive,3.98 µM (active),–,inactive,inactive,–,–,–,1.25,–,12.6 µM (active),–,–,inactive,–,–
CNc1nccc(-c2cccnc2Oc2cc(C(=O)Nc3cccc(C(F)(F)F)c3)ccc2C)n1,inactive,inactive,inactive,–,–,inactive,–,28.2 µM (active),–,–,–,–,inactive,–,28.2 µM (active),–,–,–
CN(C)c1nc(Cc2ccc(NC(=O)c3ccc4ccccc4c3)cc2)nc(Cl)c1CC(=O)O,inactive,inactive,inactive,inactive,inactive,inactive,inactive,inactive,inactive,–,–,inactive,inactive,inactive,–,–,–,–
CS(=O)(=O)c1ccc(-c2cnc(N)c(C(=O)Nc3ccccc3)n2)cc1,inactive,inactive,inactive,inactive,–,inactive,–,8.91 µM (active),inactive,–,–,inactive,inactive,inactive,–,–,–,–
Cc1cc(Nc2ncnc3ccc(-c4ccc(CNCCS(C)(=O)=O)o4)cc23)ccc1Oc1ccn2ncnc2c1,14.8 µM (active),5.26 µM (active),inactive,inactive,inactive,inactive,inactive,inactive,inactive,–,–,inactive,inactive,inactive,inactive,–,–,–
CCOc1ccccc1OCCNC(C)Cc1ccc(OC)c(S(N)(=O)=O)c1 (configuration not stated),inactive,inactive,inactive,inactive,inactive,inactive,inactive,inactive,inactive,–,–,inactive,inactive,inactive,inactive,–,–,–
CNC(=O)c1nn(C)c2c1C(C)(C)Cc1cnc(Nc3ccc(N4CCN(C)CC4)cc3)nc1-2,0.235 µM (active),5.9 µM (active),0.631 µM (active),15.8 µM (active),–,7.94 µM (active),2.24 µM (active),–,2.24 µM (active),1.98 µM (active),28.9,2.82 µM (active),11.2 µM (active),–,–,–,–,–
Nc1ccccc1NC(=O)c1ccc(CNc2nccc(-c3cccnc3)n2)cc1,2.35 µM (active),0.418 µM (active),6.31 µM (active),8.91 µM (active),4.47 µM (active),–,0.708 µM (active),2.82 µM (active),3.55 µM (active),3.94 µM (active),3.24,0.891 µM (active),3.55 µM (active),–,3.98 µM (active),–,–,–
Cc1coc2c1C(=O)C(=O)c1c-2ccc2c1CCCC2(C)C,inactive,inactive,inactive,inactive,inactive,inactive,inactive,–,inactive,–,–,–,–,–,–,inactive,–,–
Nc1nccc(Oc2ccc(NC(=O)c3c[nH]cc(-c4ccc(F)cc4)c3=O)cc2F)c1Cl,14.8 µM (active),2.35 µM (active),inactive,inactive,–,inactive,inactive,inactive,inactive,–,1.85,inactive,inactive,inactive,–,–,–,–
